Over roughly 81,000 sequences, “one-hybrid fitness for binding parS DNA” has its median near -0.17; the highest 2% begin near 0.51. This is one part of a sample in which the highest values are shown more often than they occur.
B1: Caulobacter ParB omega fusion; a variant is named by its letters at X, in order, B8GW30 (parent)
chain: MESVVVGEPGMSEGRRGLGRGLSALLGEVDAAPAQAPGEQLGGSREAPIEILQRNPDQPRRTFREEDLEDLSNSIREKGVLQPILVRPSPDTAGEYQIVAGERAWRAAQRAGLKTVPIMVRELDDLAVLEIGIIENVQRADLNVLEEALSYKVLMEKFERTQENIAQTIGKSXSHVANXMRLLXLPDEVQSYLVSGELTAXHARAIAAAADPVALAKQIIEGGLSVRETEALARKAPNLSAGKSKGGRPPRVKDTDTQALESDLSSVLGLDVSIDHRGSTGTLTITYATLEQLDDLCNRLTRGI

Variants of: B1
Assay: one-hybrid fitness for binding parS DNA (scaled: cognate 1, non-cognate 0); higher = stronger binding
Conditions: with parS DNA site
Method in brief: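 Values were rescaled so that cognate is 1 and non-cognate is 0. Each is a fitness, the log change in a variant's read ratio to wild type from Illumina reads of plasmids before and after selection, with three replicate libraries pooled and variants under 10 reads dropped. Selection of the Caulobacter ParB libraries, four specificity codons randomised, used E. coli USO with a HIS3 reporter, site 19 bp from the promoter, on M9-minus-histidine with 0.1 mM IPTG and 5 mM 3-AT for 48 hours at 37°C.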

| Variant | one-hybrid fitness for binding parS DNA |
| --- | --- |
| RNMS | 0.868 |
| RNMD | ≤ 0.2 |
| RNMT | 0.678 |
| RNMP | ≤ 0.2 |
| RNMG | 0.819 |
| RNMC | 0.745 |
| RNMY | 0.325 |
| RNMF | ≤ 0.2 |
| RNML | ≤ 0.2 |
| RNMH | ≤ 0.2 |
| RNMN | 0.299 |
| RNMK | ≤ 0.2 |
| GRCA | ≤ 0.2 |
| PERA | ≤ 0.2 |
| TDEN | ≤ 0.2 |
| YRHT | ≤ 0.2 |
| VWAT | ≤ 0.2 |
| VNSR | ≤ 0.2 |
| FTWC | ≤ 0.2 |
| RYFD | ≤ 0.2 |
| RYAN | 0.387 |
| RYAT | 0.899 |
| RYFT | 0.792 |
| RYAD | ≤ 0.2 |
| RYFF | 0.256 |

| Variant | one-hybrid fitness for binding parS DNA |
| --- | --- |
| NHVC | ≤ 0.2 |
| AYMK | ≤ 0.2 |
| PDKP | ≤ 0.2 |
| YYNR | ≤ 0.2 |
| TQLI | ≤ 0.2 |
| KLHC | ≤ 0.2 |
| YNTM | ≤ 0.2 |
| RHNI | ≤ 0.2 |
| RKKN | 0.356 |
| RKVH | ≤ 0.2 |
| RKVS | 0.967 |
| RKVN | 0.36 |
| RKKS | 0.69 |
| RKKH | 0.317 |
| QPGI | ≤ 0.2 |
| QTTR | ≤ 0.2 |
| DASR | ≤ 0.2 |
| WTNT | ≤ 0.2 |
| MFKT | ≤ 0.2 |
| CHQS | ≤ 0.2 |
| PYYS | ≤ 0.2 |
| RHDT | 0.791 |
| RHNT | 0.857 |
| RHNQ | ≤ 0.2 |
| RHDK | ≤ 0.2 |

| Variant | one-hybrid fitness for binding parS DNA |
| --- | --- |
| RHDR | ≤ 0.2 |
| RHNE | ≤ 0.2 |
| TAQY | ≤ 0.2 |
| WPVT | ≤ 0.2 |
| QWVG | ≤ 0.2 |
| YAIL | ≤ 0.2 |
| KTMW | ≤ 0.2 |
| TMYG | ≤ 0.2 |
| RLKQ | ≤ 0.2 |
| RLKM | 0.399 |
| RLVR | ≤ 0.2 |
| RLVC | 0.962 |
| RLVM | 0.295 |
| RLKC | 0.835 |
| TPAN | ≤ 0.2 |
| FQLR | ≤ 0.2 |
| LNTV | ≤ 0.2 |
| MPHS | ≤ 0.2 |
| CAAN | ≤ 0.2 |
| RMHC | 0.979 |
| RRHC | 0.616 |
| RRHF | ≤ 0.2 |
| REHC | ≤ 0.2 |
| RCHC | 1 |
| RSHF | 0.257 |

| Variant | one-hybrid fitness for binding parS DNA |
| --- | --- |
| RSHC | 0.968 |
| RMHK | ≤ 0.2 |
| RPHC | ≤ 0.2 |
| RRHQ | ≤ 0.2 |
| RMHL | ≤ 0.2 |
| RDHC | ≤ 0.2 |
| MHLM | ≤ 0.2 |
| TNRP | ≤ 0.2 |
| MWSS | ≤ 0.2 |
| SVES | ≤ 0.2 |
| RHCP | ≤ 0.2 |
| RRCP | ≤ 0.2 |
| RRCS | 0.67 |
| RHCS | 0.938 |
| RICN | 0.447 |
| RICH | 0.24 |
| RHCH | ≤ 0.2 |
| RKCN | 0.302 |
| RRCD | ≤ 0.2 |
| RKCP | ≤ 0.2 |
| RICS | 1.02 |
| RKCS | 0.855 |
| PGNH | ≤ 0.2 |
| VCRG | ≤ 0.2 |
| IYRT | ≤ 0.2 |

| Variant | one-hybrid fitness for binding parS DNA |
| --- | --- |
| LYPG | ≤ 0.2 |
| CREE | ≤ 0.2 |
| CEDV | ≤ 0.2 |
| YGYI | ≤ 0.2 |
| FTNL | ≤ 0.2 |
| MSES | ≤ 0.2 |
| RFCS | 1 |
| RTCH | 0.289 |
| RLCN | 0.457 |
| RTCS | 0.99 |
| RTCP | ≤ 0.2 |
| RCCP | 0.223 |
| RPCS | ≤ 0.2 |
| RFCP | ≤ 0.2 |
| RCCS | 1.01 |
| RLCH | 0.22 |
| RFCN | 0.375 |
| RLCS | 1.03 |
| PMLA | ≤ 0.2 |
| LCAF | ≤ 0.2 |
| IIKG | ≤ 0.2 |
| WMTR | ≤ 0.2 |
| RCFL | ≤ 0.2 |
| LMPT | ≤ 0.2 |
| VVHG | ≤ 0.2 |

| Variant | one-hybrid fitness for binding parS DNA |
| --- | --- |
| EKSI | ≤ 0.2 |
| RACP | ≤ 0.2 |
| RSCH | 0.223 |
| RMCS | 1.01 |
| RACH | 0.306 |
| RSCN | 0.407 |
| RACS | 1 |
| RMCP | ≤ 0.2 |
| RMCD | ≤ 0.2 |
| RSCS | 0.995 |
| CVLT | ≤ 0.2 |
| RWPM | ≤ 0.2 |
| GPYM | ≤ 0.2 |
| RKFY | 0.363 |
| RKFC | 0.878 |
| RKAM | 0.264 |
| RKAC | 0.878 |
| RKAQ | ≤ 0.2 |
| RKFF | ≤ 0.2 |
| AFRC | ≤ 0.2 |
| LDSE | ≤ 0.2 |
| NVKW | ≤ 0.2 |
| VMRY | ≤ 0.2 |
| RDCT | ≤ 0.2 |
| RTCM | 0.298 |

| Variant | one-hybrid fitness for binding parS DNA |
| --- | --- |
| RSCT | 0.809 |
| RMCM | 0.362 |
| RMCT | 0.888 |
| RTCF | 0.252 |
| RECT | ≤ 0.2 |
| RCCT | 0.913 |
| RSCM | 0.347 |
| RTCT | 0.917 |
| RMCL | ≤ 0.2 |
| RPCT | ≤ 0.2 |
| YHLN | ≤ 0.2 |
| EVTM | ≤ 0.2 |
| RFLI | ≤ 0.2 |
| QHYD | ≤ 0.2 |
| IDQR | ≤ 0.2 |
| NLHV | ≤ 0.2 |
| MGRC | ≤ 0.2 |
| RPEA | ≤ 0.2 |
| RLEA | 0.567 |
| RCEA | 0.515 |
| RQEA | 0.554 |
| RREA | 0.802 |
| RSEA | 0.476 |
| RAEA | 0.476 |
| RFEA | 0.454 |

| Variant | one-hybrid fitness for binding parS DNA |
| --- | --- |
| TIMD | ≤ 0.2 |
| PRLC | ≤ 0.2 |
| MSLL | ≤ 0.2 |
| FHAL | ≤ 0.2 |
| SRDG | ≤ 0.2 |
| AALF | ≤ 0.2 |
| LFAM | ≤ 0.2 |
| RKEA | 0.515 |
| RDEA | ≤ 0.2 |
| RHEA | 0.512 |
| RTEA | 0.58 |
| RYEA | 0.548 |
| FASM | ≤ 0.2 |
| SHST | ≤ 0.2 |
| GLPS | ≤ 0.2 |
| DMPT | ≤ 0.2 |
| YLIW | ≤ 0.2 |
| FRKA | ≤ 0.2 |
| LMTN | ≤ 0.2 |
| GIRR | ≤ 0.2 |
